Source: PubChem
This is a sample that favours compounds with a hit; in the whole collection about 2% have one here.
CHO-K1 Ca ag – nonselective activator or artifact in parental CHO-K1 cells; Fluo-8 calcium fluorescence; scaled to maximal ATP response, vehicle zero; activation, % at 3 µM; 0.48% of 360,000 active; AID 602248; in the data active means activation above about 15%;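 further: untransfected CHO-K1 host cells lacking M1 receptor as counterscreen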
CHRM4 agonist – agonists of human muscarinic M4 receptor (CHRM4); P08173; CHO-K1 hM4/Gqi5, Fluo-8 calcium fluorescence; vehicle 0%, full acetylcholine response 100%; activation, % at 3 µM; 0.14% of 360,000 active; AID 624127;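 active means activation above the run mean over all test wells plus 3 SD, cut at about 32% in these data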;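 further: peak over basal fluorescence ratio per well then scaled between controls; 0% = DMSO wells and 100% = acetylcholine at EC100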
Target sequence (P08173 whole entry, looked up): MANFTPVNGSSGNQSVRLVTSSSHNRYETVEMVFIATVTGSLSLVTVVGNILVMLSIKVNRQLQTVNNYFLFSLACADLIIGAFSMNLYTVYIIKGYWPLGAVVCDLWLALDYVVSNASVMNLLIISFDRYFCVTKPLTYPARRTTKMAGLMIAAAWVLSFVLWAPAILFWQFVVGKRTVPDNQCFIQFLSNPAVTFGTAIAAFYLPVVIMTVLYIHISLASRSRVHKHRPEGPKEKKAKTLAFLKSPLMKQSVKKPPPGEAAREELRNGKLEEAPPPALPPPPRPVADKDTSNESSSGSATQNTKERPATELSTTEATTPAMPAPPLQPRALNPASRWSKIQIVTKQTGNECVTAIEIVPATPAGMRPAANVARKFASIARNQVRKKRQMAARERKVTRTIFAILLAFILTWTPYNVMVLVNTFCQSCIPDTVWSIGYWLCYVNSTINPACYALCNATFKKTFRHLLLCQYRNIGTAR
M4 antag – antagonists of human muscarinic M4 receptor (CHRM4) | inhibition, % at 3 µM | AID 624125 | P08173 | 0.73% of 360,000 active | CHO-hM4 cells, ACh EC80, Fluo-8 calcium fluorescence;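 active means inhibition above its plate's cutoff, the mean inhibition of sample wells plus 3 SD, cut at about 27% in these data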;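 further: 0% = acetylcholine EC80 with DMSO and 100% = DMSO without agonist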
CHO-K1 Ca antag – M1 antagonist counterscreen hit in parental CHO-K1 cells; ATP-induced calcium, Fluo-8 fluorescence; inhibition, % at 3 µM; 0.6% of 360,000 active; AID 602250;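 active means inhibition above a per-plate cutoff, the plate's mean sample inhibition plus 3 SD, cut at about 24% in these data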;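 further: 0% = DMSO plus EC80 ATP and 100% = DMSO alone without ATP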
M4 PAM – potentiates acetylcholine response at human M4 receptor; P08173; 0.4% of 360,000 active; CHO-K1 hM4/Gqi5, Fluo-8 calcium fluorescence, ACh EC20; 0% = ACh EC20, 100% = maximal ACh; activation, % at 3 µM; AID 624126;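 active means activation above its plate's cutoff, the mean activation of sample wells plus 3 SD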
CHO-K1 Ca PAM – nonselective activator or artifact in parental CHO-K1 calcium assay. ATP EC20, Fluo-8 calcium fluorescence; 0% at ATP EC20, 100% at ATP max. activation, % at 3 µM. 0.02% of 360,000 active. AID 602247;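 active means activation above the run cutoff, the mean activation of all test compounds plus 3 SD, cut at about 40% in these data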;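 further: peak over basal fluorescence ratio in a 140 s read after ATP addition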
Active calls of the source: *.

SMILES	CHO-K1 Ca ag	CHRM4 agonist	M4 antag	CHO-K1 Ca antag	M4 PAM	CHO-K1 Ca PAM
CCCn1c(N)c(C(=O)CSc2nnc(C)n2Cc2ccccc2)c(=O)n(C)c1=O	0.2	0.5	0.1	0.3	9.1	16.0
O=C(CN1CCN(S(=O)(=O)c2ccc(F)cc2)CC1)Nc1ccnn1C1CCCC1	1.3	3.0	11.6	6.1	1.7	-6.5
COC(=O)c1sc(NC(=O)CSc2nnnn2-c2ccc(C)cc2C)nc1C	-0.3	0.4	-6.8	26.0*	-2.3	-6.1
CC(C)C[C@H](NC(=O)c1nc[nH]c1C(=O)N1CCN(C(=O)OC(C)(C)C)CC1)C(=O)OC(C)(C)C	-0.8	0.2	0.5	-11.7	25.3*	-11.3
Cc1cccc(N=Nc2ccc(O)c3ncccc23)c1	4.7	17.1	16.4	3.1	-7.1	21.7
O=C(Cc1cccc2ccccc12)N/N=C/c1ccncc1	25.7*	2.9	-1.4	1.2	-5.1	6.4
CN(C)CCCNCCCNC(=O)/C(=N\O)c1ccccc1	0.9	1.2	-16.5	-16.6	32.8*	27.9
CN(c1cccc(NC(=O)Nc2cccc(Cl)c2)c1)S(C)(=O)=O	18.2*	18.9	6.8	20.5	-10.8	1.3
COc1cc(OC)c(OC)cc1/C=C/c1cc(C(=O)O)c2ccccc2n1	0.9	0.1	4.1	-12.0	-8.6	18.5
O=C(NCCc1ccccc1)C(=O)NC1CCCCC1	-0.1	0.4	0.8	-15.1	3.6	-5.5
COC(=O)c1ccc(NC(=O)C2CC3CCC2C3)cc1 (centres undefined)	2.0	0.7	-5.9	-1.6	-16.1	3.0
COc1ccc2cc1Oc1ccc(cc1)C[C@H]1c3cc(c(OC)cc3CCN1C)Oc1c(OC)c(OC)cc3c1[C@H](C2)N(C)CC3	1.5	5.8	77.8*	0.1	-16.9	13.1
CC1(CCc2ccc3c(c2)OCO3)NCCc2c1[nH]c1ccccc21 (centres undefined)	20.7*	24.6	4.2	4.7	-8.5	-3.4
CCOC(=O)c1c(-c2ccc(C)o2)csc1NC(=O)COC(=O)c1cccs1	2.5	11.0	29.2*	-1.9	-15.5	2.4
CCCCN(C)C(=O)c1ccc(CS(=O)(=O)c2ccccc2C)o1	0.4	3.1	-13.0	-14.1	17.8*	27.5
Cc1ccc(S(=O)(=O)N2C[C@H]3C(=O)C[C@@H](c4cccc(C)c4)N(S(=O)(=O)c4ccc(C)cc4)[C@H]3C[C@H]2c2ccccc2)cc1	1.5	0.9	-8.0	0.5	-3.3	16.4
Clc1ccc(C[n+]2csc3ccccc32)cc1	0.5	-0.5	9.2	1.4	-8.1	8.2
CC(C)[C@@H]1CC[C@@H](C)C[C@H]1OC(=O)C[n+]1cc(-c2ccc(Cl)cc2)n2c1CCCCC2	3.3	0.5	41.5*	8.8	-51.1	12.5
COc1cc(C(=O)NCCC(=O)N2CCC3(CC2)NCCc2[nH]cnc23)cc(OC)c1OC	0.1	1.6	0.5	-6.9	-2.6	-19.5
COc1ccc(NC(=O)Cc2nnc(SCC(=O)NC3=NCCS3)n2C)cc1	10.7	1.2	-0.3	-3.3	2.8	1.9
CC[C@]12C(=O)N(C)C[C@H]([C@@H]3C(=O)N(Cc4ccccc4)C(=O)[C@@H]31)N2C(=O)c1ccc(C(C)(C)C)cc1	-0.2	0.5	3.6	-8.8	-0.3	9.0
CCn1c(SCC(=O)Nc2ccccc2)nnc1-c1cccs1	0.6	2.6	-6.3	3.2	12.8	-5.3
Cc1noc(COc2ccccc2OCC(N)=O)n1	16.2*	0.6	5.4	-1.2	6.8	19.0
O=C(CC(=O)N/N=C/c1ccccc1)NCc1ccccc1	17.3*	2.0	-2.4	15.9	8.6	2.6
O=C(Nc1cccc(-c2nnc(-c3ccco3)o2)c1)c1ccccc1	4.1	11.6	2.5	-6.5	-8.6	5.3
SMILES	CHO-K1 Ca ag	CHRM4 agonist	M4 antag	CHO-K1 Ca antag	M4 PAM	CHO-K1 Ca PAM
O=C(NNC(=O)c1cccc2ccccc12)c1ccc(-c2ccccc2)cc1	9.1	19.9	-6.9	-3.6	-8.8	14.3
O=C(CSCc1ccc(C(=O)O)cc1)Nc1ccccc1	0.1	0.4	-4.1	3.8	0.9	8.4
CN1CCN(C(c2cccs2)c2nnnn2Cc2ccc(F)cc2)CC1 (centres undefined)	1.7	1.1	5.8	-5.7	-1.2	0.3
Cc1ccc(C(=O)N2CCC3(CC2)NCCc2[nH]cnc23)cc1C	-0.2	3.3	-1.2	5.2	16.6*	-16.8
Cc1ccc(S(=O)(=O)Nc2ccc3c(c2)CC(=O)N([C@H](C)CO)C[C@@H](C)[C@H](CN(C)S(=O)(=O)c2ccccc2)O3)cc1	0.2	-0.6	32.6*	-15.6	-21.1	16.1
Cc1nc2sc(C(=O)Nc3ccccc3)c(N)c2c(C)c1[N+](=O)[O-]	3.6	2.4	-11.3	-10.1	12.7	15.4
Cc1cc(NC(=O)C(C)SCC(=O)OCc2ccc([N+](=O)[O-])cc2)no1 (centres undefined)	1.7	-0.1	0.5	0.5	0.9	10.9
COc1cc(/C=C/C(=O)OCC(=O)Nc2ccc([N+](=O)[O-])cc2)ccc1O	19.2*	39.0*	2.1	-14.2	-11.0	12.4
C=CCn1c(-c2cc(-c3ccccc3)sc2N)n[nH]c1=S	0.2	-0.5	3.0	-5.3	-1.4	-6.6
Oc1ccc(N=Nc2ccc3c(c2)OCCO3)c2ncccc12	17.1*	36.6*	30.4*	22.4	-33.4	-2.8
O=C(NC(Cc1c[nH]c2ccccc12)C(=O)O)OCC1c2ccccc2-c2ccccc21 (centres undefined)	0.5	-1.1	-5.8	-1.1	7.8	22.5
COc1cc(CNCCSc2nnnn2C)cc(Br)c1OCc1ccc(F)cc1	0.4	6.5	2.9	2.2	-4.6	4.8
c1ccc(C2=NNC(c3ccco3)=Nc3ccccc32)cc1	-0.5	0.0	0.4	-11.5	0.7	8.8
NC(=O)C1CCN(C(=O)c2ccc([N+](=O)[O-])cc2NC(=O)c2cccs2)CC1	0.0	-0.3	-3.3	22.9	-3.7	-1.7
CCCCCC[N+](C)(C)CCSSCC[N+](C)(C)CCCCCC	1.2	0.4	-4.9	-14.5	4.4	23.5
CN1CCC(=C(c2ccccc2)c2ccc(Br)cc2)CC1	21.6*	11.8	12.4	-5.7	-46.5	22.8
Cc1cn(C2CCC(CO)O2)c(=O)[nH]c1=O (centres undefined)	0.0	0.2	-4.8	2.5	-1.9	-10.2
O=C(Cc1ccc([N+](=O)[O-])cc1)Nc1cc(C(F)(F)F)cc(C(F)(F)F)c1	3.2	7.8	6.6	29.2*	-9.8	-21.4
CC(=O)N1CCN(C(=O)c2cccc(S(=O)(=O)N3c4ccccc4CC3C)c2)CC1 (centres undefined)	-0.2	2.7	4.0	10.1	15.8*	-22.0
CCOC(=O)Cc1csc(N/N=C/c2ccccc2)n1	1.9	6.6	-12.1	-6.4	24.0*	10.4
Cc1cc(C)c(C#N)c(SCc2nnc(-c3ccccc3)o2)n1	0.7	4.1	-18.0	25.1*	2.4	-16.8
Cc1cc2nc(C3CCN(C(=S)NCCCOC(C)C)CC3)[nH]c2cc1C	0.1	1.4	-7.5	-16.0	-0.2	9.3
